# Measured values taken from publication PMC11062922 (Nature Chemical Biology, 2023).
# Experiments:
# Settings in all cases: read-out: apparent Kd; compound concentrations:100 nM and 1000 nM (sheet 'Lestaurtinib' of Supplementary Table 1),run:Lestaurtinib_02487_R1,Plate:MR012; n = 1
# [1] = test system: BCR
# [2] = test system: BUB1
# [3] = test system: CSK
# [4] = test system: CSNK2A2
# [5] = test system: EPHA1
# [6] = test system: EPHA2
# [7] = test system: EPHA4
# [8] = test system: EPHB1
# [9] = test system: EPHB3
# [10] = test system: EPHB4
# [11] = test system: FGFR1
# [12] = test system: PRKCQ
# [13] = test system: PTK2
# [14] = test system: PTK6
# [15] = test system: RIPK2
# [16] = test system: RPS6KA1
# [17] = test system: SRC
# [18] = test system: TAOK1
# [19] = test system: TEC
# [20] = test system: ULK1
substance,measurement,setting,value
Lestaurtinib,potency estimated from few doses,[1],0.314 µM
same,potency estimated from few doses,[2],0.854 µM
same,potency estimated from few doses,[3],0.526 µM
same,potency estimated from few doses,[4],0.415 µM
same,potency estimated from few doses,[5],0.297 µM
same,potency estimated from few doses,[6],0.428 µM
same,potency estimated from few doses,[7],0.268 µM
same,potency estimated from few doses,[8],0.403 µM
same,potency estimated from few doses,[9],0.78 µM
same,potency estimated from few doses,[10],0.207 µM
same,potency estimated from few doses,[11],1.15 µM
same,potency estimated from few doses,[12],2.17 µM
same,potency estimated from few doses,[13],0.345 µM
same,potency estimated from few doses,[14],0.533 µM
same,potency estimated from few doses,[15],0.81 µM
same,potency estimated from few doses,[16],1.82 µM
same,potency estimated from few doses,[17],0.618 µM
same,potency estimated from few doses,[18],1.53 µM
same,potency estimated from few doses,[19],0.895 µM
same,potency estimated from few doses,[20],0.549 µM
